Laboratory results reported in PubChem BioAssay (NCI).
Compounds without any hit were thinned out: in the full panel of roughly 83,000, 20% have a hit.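 Percent growth is the endpoint: 0 to 100 indicates growth inhibition (40 means 60% inhibition), 0 means no net growth, and negative values indicate cell death.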 Calls of active or inactive are those of the source. How the source made its calls: active means growth percent below 10; inactive means the rest.

Assays:
Experiment in all cases: NCI-60 one-dose screen, 48 h (100 = growth as untreated, 0 = no growth, -100 = all killed)
Details in all cases: 10 µM unless noted
[1] = system: SR leukemia
[2] = system: RPMI-8226 leukemia
[3] = system: OVCAR-8 ovarian
[4] = system: OVCAR-5 ovarian
[5] = system: OVCAR-4 ovarian
[6] = system: SK-OV-3 ovarian
[7] = system: IGROV1 ovarian
[8] = system: OVCAR-3 ovarian
[9] = system: HS 578T breast
[10] = system: NCI/ADR-RES ovarian
[11] = system: T-47D breast
[12] = system: MDA-MB-435 melanoma
[13] = system: SW-620 colon
[14] = system: MCF7 breast
[15] = system: HCT-116 colon
[16] = system: HCC-2998 colon
[17] = system: KM12 colon
[18] = system: BT-549 breast

Measured: growth

Oc1ccccc1/C=N/N=C\c1ccccc1Cl
inactive: [1] 82.4% | [2] 102% | [3] 95.2% | [4] 115% | [5] 93.4% | [6] 96% | [7] 70.3% | [8] 84.1% | [9] 105% | [10] 95.2% | [11] 67.1% | [12] 107% | [13] 94.6% | [14] 54.1% | [15] 100% | [16] 100% | [17] 88.4%

COc1cc(-c2nn(-c3ccc(NC(=O)c4ccc(Cl)c(Cl)c4)cc3)cc2-c2ccncc2)ccc1Cl
inactive: [1] 11.3% | [3] 31.4% | [4] 81.8% | [5] 57% | [6] 94.4% | [7] 96.3% | [8] 68.4% | [10] 72.5% | [11] 64.9% | [12] 86.2% | [13] 48.6% | [14] 60.6% | [15] 25% | [16] 48.3% | [17] 25.1%
active: [2] 4.1% | [9] -23.7%

Cc1ccccc1-n1c(C)nc2cc(NC(=O)c3ccc(Cl)cc3)ccc2c1=O
inactive: [1] 73.7% | [2] 44.6% | [3] 84% | [4] 75.9% | [5] 30.1% | [6] 83.2% | [7] 78.6% | [8] 58.9% | [9] 82.1% | [10] 82.4% | [11] 29% | [12] 43.7% | [13] 86% | [14] 57.8% | [15] 74.8% | [16] 80.9% | [17] 76.6%

COc1ccc(-c2nc(N)n(C(=S)Nc3ccccc3)n2)cc1
inactive: [1] 90.8% | [2] 99% | [3] 97.8% | [4] 111% | [5] 109% | [6] 94.7% | [7] 99.4% | [8] 103% | [9] 87.2% | [10] 102% | [11] 84.8% | [18] 102% | [13] 99% | [14] 89.1% | [15] 98.3% | [16] 107% | [17] 95.5%

COc1cccc2c1n([O-])c1cccc(OC)c1[n+]2=O
inactive: [1] 19.8% | [2] 31.8% | [3] 52.8% | [4] 18.2% | [5] 50.2% | [6] 90.8% | [8] 164% | [9] 99% | [10] 61.1% | [11] 50.2% | [12] 91.5% | [13] 68% | [14] 36.9% | [15] 48.5%
active: [7] -46.3% | [16] -4.2%

C[C@@H](c1ccc2c(c1)[nH]c1ccc(Cl)cc12)c1nc2ccc(Cl)cc2[nH]1
active: [2] 8.76%
inactive: [1] 43.2% | [3] 94% | [4] 75.2% | [5] 74.2% | [6] 96.3% | [7] 57.6% | [8] 72% | [9] 107% | [10] 88.1% | [11] 19.1% | [12] 106% | [13] 98.7% | [14] 13.8% | [15] 79.7% | [16] 92%

CCCCCCN(CCCCCC)CCC(=O)Nc1ccc(S(=O)(=O)c2ccc(NC(=O)CCN(CCCCCC)CCCCCC)cc2)cc1
active: [1] 7.85%
inactive: [2] 60.7% | [3] 90.8% | [4] 82.9% | [5] 77.6% | [6] 84.2% | [7] 84.3% | [8] 80.7% | [10] 83.8% | [11] 60% | [18] 87.5% | [12] 90.5% | [13] 84.6% | [14] 68.7% | [15] 61.2% | [16] 32.5% | [17] 89.5%

Oc1ccc(Br)cc1/C=N/NC(=S)NC12CC3CC(CC(C3)C1)C2
active: [1] -7.5% | [2] -21.3% | [3] -31.3% | [7] 5.57% | [8] -26.5% | [10] -3.63% | [11] -4.11% | [13] -24.8% | [14] -17.4% | [16] -8.19% | [17] -24.6%
inactive: [4] 46.9% | [5] 36.9% | [6] 39.7% | [18] 64.3% | [12] 18.6%

COC(=O)[C@H](Cc1cn(C)cn1)NC(=O)[C@@H](NC(=O)Nc1cc(C(F)(F)F)cc(C(F)(F)F)c1)C(C)(C)C
inactive: [4] 39.7% [100 µM] | [10] 78.1% [100 µM]
active: [1] -41.3% [100 µM] | [2] -53.8% [100 µM] | [3] -55.2% [100 µM] | [5] -71.5% [100 µM] | [6] -25.6% [100 µM] | [7] -63% [100 µM] | [8] -99.3% [100 µM] | [11] -63.9% [100 µM] | [18] -90.4% [100 µM] | [12] -89.3% [100 µM] | [13] -46.4% [100 µM] | [14] -59.2% [100 µM] | [15] -91.5% [100 µM] | [16] -94.2% [100 µM] | [17] -88.7% [100 µM]

C=CCNCCC#N
inactive: [1] 89.7% | [2] 101% | [3] 96.8% | [4] 108% | [5] 106% | [6] 103% | [7] 108% | [8] 114% | [10] 117% | [11] 96.3% | [18] 105% | [12] 109% | [13] 110% | [14] 99.5% | [15] 100% | [16] 116% | [17] 115%

CC(=O)OCC(=O)[C@@]1(O)[C@H](C)C[C@H]2[C@@H]3C=C(C)C4=Cc5c(cnn5-c5ccc(F)cc5)C[C@]4(C)[C@H]3[C@@H](O)C[C@@]21C
active: [1] 0.104% | [2] -16.8% | [8] -20% | [13] -70.3% | [16] -35.3% | [17] -46.7%
inactive: [3] 32.7% | [4] 16.9% | [5] 38.8% | [6] 23.9% | [7] 16% | [10] 18.6% | [11] 42.9% | [18] 54.8% | [12] 23.3% | [14] 18.9% | [15] 15.7%

COc1ccc(Oc2[nH]n(C3=Nc4ccccc4Sc4ccccc43)c(=O)c2C#N)cc1
inactive: [1] 130% | [2] 91.2% | [3] 96.2% | [4] 116% | [5] 112% | [6] 95.5% | [7] 91.6% | [8] 91.8% | [10] 87% | [11] 92.8% | [18] 98.2% | [12] 101% | [14] 101% | [15] 93.5% | [16] 103% | [17] 104%

O=C(Oc1ccccc1)c1ccccc1Cl
inactive: [1] 104% | [2] 62.9% | [3] 104% | [4] 90.7% | [5] 108% | [6] 101% | [7] 109% | [8] 97.3% | [10] 104% | [11] 100% | [18] 96.8% | [12] 103% | [13] 104% | [14] 102% | [15] 102% | [16] 108% | [17] 98.9%

CC(=O)O.[In]
inactive: [1] 93.4% | [2] 102% | [3] 102% | [4] 105% | [5] 114% | [6] 103% | [7] 106% | [8] 116% | [10] 107% | [11] 103% | [18] 105% | [12] 102% | [13] 106% | [14] 108% | [15] 106% | [16] 108% | [17] 104%

CCC1(CC)C(OC)NC(Br)=C(C#N)C1(C#N)C(N)=O (stereo not given)
inactive: [1] 57.5% | [2] 132% | [3] 106% | [4] 249% | [5] 110% | [6] 114% | [8] 119% | [10] 124% | [11] 113% | [18] 104% | [12] 107% | [13] 101% | [14] 110% | [15] 110% | [16] 121% | [17] 103%
active: [7] -8.89%

CCCCCCNc1nc(N2CCOCC2)c2[nH]c(NCCCCCC)nc2n1
active: [1] -29.2% | [2] -44.4% | [3] -67.7% | [4] -92% | [5] -88.9% | [6] -97.1% | [7] -55.4% | [8] -98.1% | [10] -98% | [11] -70.4% | [18] -81.4% | [12] -58.6% | [14] -88.4% | [15] -100% | [16] -100%

COc1nc(OC)nc(-c2cc(-c3cc(OC)c(OC)c(OC)c3)no2)n1
inactive: [1] 95.6% | [2] 90.4% | [3] 98.3% | [4] 115% | [5] 106% | [6] 116% | [7] 121% | [8] 116% | [10] 98.9% | [11] 103% | [18] 120% | [12] 111% | [13] 102% | [14] 93.7% | [15] 105% | [16] 112% | [17] 102%

O=C(Nc1ccc(Cl)c(Cl)c1)O/N=C\c1c(Cl)ccc([N+](=O)[O-])c1Cl
inactive: [4] 12.1% | [6] 61.3% | [10] 16.5%
active: [1] -23.7% | [2] -52.7% | [3] 8% | [5] -65.8% | [7] -45.8% | [8] -99.3% | [11] -46.8% | [18] -6.07% | [12] -31% | [13] -79.3% | [14] -62.9% | [15] -83.5% | [16] -64.7% | [17] -71.8%
